Assay results as given in PubChem BioAssay (NCI).
The panel holds about 83,000 compounds, 20% with a hit somewhere; the sample as a whole holds those more often.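 The test compound was applied at a single concentration to cells in 96-well plates for 48 hours, and percent growth was recorded.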 Active and inactive are the calls of the source. How the source made its calls: active means growth percent below 10; inactive means the rest.

Experiments:
Assay in all cases: NCI-60 one-dose screen, 48 h (100 = growth as untreated, 0 = no growth, -100 = all killed)
Conditions in all cases: 10 µM unless noted
NCI-H23 lung = test system: NCI-H23 lung
NCI-H226 lung = test system: NCI-H226 lung
NCI-H322M lung = test system: NCI-H322M lung
HOP-62 NSCLC = test system: HOP-62 NSCLC
NCI-H460 lung = test system: NCI-H460 lung
HOP-92 NSCLC = test system: HOP-92 NSCLC
NCI-H522 lung = test system: NCI-H522 lung
A549/ATCC NSCLC = test system: A549/ATCC NSCLC
786-0 renal = test system: 786-0 renal
COLO 205 colon = test system: COLO 205 colon

Measured: growth

CCN1C2CCC1/C(=C\c1ccc(F)cc1)C(=O)/C2=C/c1ccc(F)cc1
inactive: NCI-H23 lung 29.2% | NCI-H226 lung 51.6% | NCI-H322M lung 42.9% | HOP-62 NSCLC 46% | NCI-H460 lung 46.4% | HOP-92 NSCLC 38.1% | NCI-H522 lung 36.7% | A549/ATCC NSCLC 52.6% | 786-0 renal 42.5% | COLO 205 colon 20.7%

O=C(c1c[nH]c2ccccc12)c1n[nH]c(=S)n1-c1cccc(Br)c1
inactive: NCI-H23 lung 87.2% | NCI-H226 lung 83.1% | NCI-H322M lung 77.7% | HOP-62 NSCLC 81.7% | NCI-H460 lung 75% | HOP-92 NSCLC 84.2% | NCI-H522 lung 80% | A549/ATCC NSCLC 86.5% | 786-0 renal 103% | COLO 205 colon 99%

C=Cc1cnc(Nc2ccc(OC)cc2)nc1NCCCNC(=O)C1CCC1
inactive: NCI-H23 lung 45.2% | NCI-H226 lung 46.5% | NCI-H322M lung 68.8% | HOP-62 NSCLC 40.7% | NCI-H460 lung 34.5% | HOP-92 NSCLC 55.4% | NCI-H522 lung 47.9% | A549/ATCC NSCLC 32.4% | 786-0 renal 44.3% | COLO 205 colon 44.8%

COc1ccc(-c2nc3c(N)c(CO)cnc3s2)cc1
inactive: NCI-H23 lung 86.7% | NCI-H226 lung 41.6% | NCI-H322M lung 76% | HOP-62 NSCLC 100% | NCI-H460 lung 97.6% | HOP-92 NSCLC 77% | NCI-H522 lung 92.1% | A549/ATCC NSCLC 91.7% | 786-0 renal 95% | COLO 205 colon 104%

O=C1Nc2ccccc2/C1=C/c1cccn1C(=O)c1ccc(Cl)s1
inactive: NCI-H23 lung 30.2% | NCI-H226 lung 61.7% | NCI-H322M lung 50.4% | HOP-62 NSCLC 52.3% | NCI-H460 lung 75.7% | HOP-92 NSCLC 70.2% | NCI-H522 lung 37.8% | A549/ATCC NSCLC 23.4% | 786-0 renal 85.3% | COLO 205 colon 68%

CC(=C(c1ccc(OCCN2CCCCC2)cc1)c1ccc(OCCN2CCCCC2)cc1)c1ccc(Cl)cc1
active: NCI-H23 lung -82.4% | NCI-H226 lung -73.4% | NCI-H322M lung -97.2% | HOP-62 NSCLC -82% | NCI-H460 lung -82.4% | HOP-92 NSCLC -82.9% | NCI-H522 lung -76.9% | A549/ATCC NSCLC -81.7% | 786-0 renal -90.9% | COLO 205 colon -68.2%

O=C(C1CCCCC1)[C@@H]1[C@]2(C(=O)NC3CCCCC32)[C@@H]2CCCN2[C@@]12C(=O)NC1CCC(Cl)CC12 (stereo not given in full)
active: NCI-H23 lung -81.4% [100 µM] | NCI-H226 lung -55.1% [100 µM] | NCI-H322M lung -95.1% [100 µM] | HOP-62 NSCLC -73.2% [100 µM] | NCI-H460 lung -77.2% [100 µM] | HOP-92 NSCLC -89.9% [100 µM] | NCI-H522 lung -81.7% [100 µM] | A549/ATCC NSCLC -82.9% [100 µM] | 786-0 renal -80.8% [100 µM] | COLO 205 colon -80.8% [100 µM]

C#CCn1cnc2cnc(Nc3cccc(NC(=O)C=C)c3)nc21
inactive: NCI-H23 lung 95.6% [6.25 µM] | NCI-H226 lung 78.8% [6.25 µM] | NCI-H322M lung 96.1% [6.25 µM] | HOP-62 NSCLC 78.6% [6.25 µM] | NCI-H460 lung 90.6% [6.25 µM] | HOP-92 NSCLC 32.6% [6.25 µM] | NCI-H522 lung 71.4% [6.25 µM] | A549/ATCC NSCLC 85.3% [6.25 µM] | 786-0 renal 56.8% [6.25 µM] | COLO 205 colon 82.2% [6.25 µM]

O=S(=O)(NCCNc1nccc(-c2c(-c3ccc(F)c(O)c3)nc3sccn23)n1)c1ccc(F)cc1
inactive: NCI-H23 lung 36.6% | NCI-H226 lung 83.6% | NCI-H322M lung 47.6% | HOP-62 NSCLC 48.3% | NCI-H460 lung 21.9% | HOP-92 NSCLC 33.6% | NCI-H522 lung 28.5% | A549/ATCC NSCLC 26.9% | 786-0 renal 38.1% | COLO 205 colon 26.2%

O=C1/C(=C\c2cccc3nccnc23)SC(=S)N1CCc1ccc(O)cc1
active: HOP-92 NSCLC -0.0093%
inactive: NCI-H23 lung 93.7% | NCI-H226 lung 95.4% | NCI-H322M lung 96.4% | HOP-62 NSCLC 99.5% | NCI-H460 lung 105% | NCI-H522 lung 81.9% | A549/ATCC NSCLC 100% | 786-0 renal 94.8% | COLO 205 colon 118%

CNCc1cccc2c1OCCOCCOCCNS(=O)(=O)c1ccc(cc1)-c1cnc(N)c(n1)C(=O)N2
active: NCI-H460 lung 9.41% | NCI-H522 lung 9.67% | COLO 205 colon -18.7%
inactive: NCI-H23 lung 36.7% | NCI-H226 lung 24.5% | NCI-H322M lung 46.2% | HOP-62 NSCLC 26.4% | HOP-92 NSCLC 61.7% | A549/ATCC NSCLC 46.3% | 786-0 renal 30.8%

COc1cc(/C=C2\CN(S(=O)(=O)c3ccccc3)C/C(=C\c3cc(CN4CCCCC4)c(O)c(OC)c3)C2=O)cc(CN2CCCCC2)c1O
active: NCI-H23 lung -74.7% | NCI-H322M lung -30.1% | NCI-H460 lung -62.6% | HOP-92 NSCLC -65.2% | NCI-H522 lung -46.8% | 786-0 renal -68.8% | COLO 205 colon -4.52%
inactive: NCI-H226 lung 43.4% | HOP-62 NSCLC 104% | A549/ATCC NSCLC 12.1%

Cc1cccc2c1C[C@@]1(C2=O)C(c2ccc(C(C)(C)C)cc2)=NOS1=O (stereo not given in full)
inactive: NCI-H23 lung 83.2% | NCI-H226 lung 80.7% | NCI-H322M lung 92.2% | HOP-62 NSCLC 90% | NCI-H460 lung 92.2% | HOP-92 NSCLC 74.3% | NCI-H522 lung 90.8% | A549/ATCC NSCLC 90.3% | 786-0 renal 99.7% | COLO 205 colon 105%

Ic1ccccc1I
inactive: NCI-H23 lung 98.9% | NCI-H226 lung 90.5% | NCI-H322M lung 126% | HOP-62 NSCLC 90.3% | NCI-H460 lung 104% | HOP-92 NSCLC 90.2% | NCI-H522 lung 100% | A549/ATCC NSCLC 98.5% | 786-0 renal 92% | COLO 205 colon 127%

Cc1ccc(C(=O)c2ccc(CC(=O)N=Nc3c(O)[nH]c4ccc(Br)cc34)n2C)cc1
inactive: NCI-H23 lung 76.1% | NCI-H226 lung 77.9% | NCI-H322M lung 92% | HOP-62 NSCLC 89.6% | NCI-H460 lung 104% | HOP-92 NSCLC 106% | NCI-H522 lung 84.1% | A549/ATCC NSCLC 87.2% | 786-0 renal 97.6% | COLO 205 colon 106%

O=C(Nc1ccccc1N1CCCC1=O)c1oc2ccc(F)cc2c1-c1cnn(-c2ccccc2)c1
inactive: NCI-H23 lung 61.9% [50 µM] | NCI-H226 lung 39.4% [50 µM] | NCI-H322M lung 63% [50 µM] | HOP-62 NSCLC 55.1% [50 µM] | NCI-H460 lung 28.1% [50 µM] | HOP-92 NSCLC 29.1% [50 µM] | NCI-H522 lung 12.7% [50 µM] | A549/ATCC NSCLC 37.5% [50 µM] | 786-0 renal 21.3% [50 µM] | COLO 205 colon 47% [50 µM]

COc1ccc(/C(C)=C(/c2ccc(OCCCN(C)C)cc2)c2ccc(OC(=O)c3ccccc3)cc2)cc1
inactive: NCI-H23 lung 82.2% | NCI-H226 lung 102% | NCI-H322M lung 87% | HOP-62 NSCLC 92.3% | NCI-H460 lung 67.1% | HOP-92 NSCLC 52.5% | NCI-H522 lung 75.1% | A549/ATCC NSCLC 69.4% | 786-0 renal 73% | COLO 205 colon 94.4%
